Wnt bcat act: Wnt/beta-catenin pathway activators, primary screen, cell-based, plate reader, single point; Wnt/beta-catenin reporter cell assay, activator; 300,000 tested, 1.2% active; activation, % at 9.35 µM; AID 743398, 2014; in the data active means activation above about 30%, passing the limit was not always enough; inconclusive means no clear call, values can overlap the other calls;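 further: 0% = neutral control wells and 100% = positive control wells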
MITF act: activators of MITF-driven TRPM1 promoter reporter, primary screen, cell-based, SK-MEL-5, luciferase, single point | SK-MEL-5 TRPM1-promoter luciferase, 24 h; % of positive control, neutral wells = 0 | activation, % at 12.5 µM | 300,000 tested, 0.75% active | AID 588334, 2011;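 active means mean activation of at least 80% with every replicate also reaching 80%; inconclusive means mean reaches 80% but some replicate falls short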;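 further: 0% = neutral control wells and 100% = parthenolide positive control wells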
esBAF inh: Bmi1 luciferase reporter increase in mESCs, primary screen, esBAF inhibitor project, mouse ES cells, Bmi1 luciferase knock-in, single point; 24 h; 100% = twice the neutral-well signal; reporter increase, % at 12.5 µM; 350,000 tested, 2% active; in the data active means activation above about 40%; inconclusive means no clear call, values can overlap the other calls;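 further: 0% = median of the plate's neutral control wells and 100% = double that signal; a rise in the Bmi1 reporter signal indicates esBAF inhibition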
Statin myotox sup: suppressors of statin myotoxicity in C2C12 myotubes, primary screen, cell-based, single point, plate reader. 330,000 tested, 0.78% active. AID 602340, 2012. C2C12 myotubes + simvastatin, ATP luminescence, 48 h; scaled: DMSO 0, geranylgeraniol control 100. rescue of ATP level, % at 7.49 µM;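 active means mean ATP rescue above about 67%, or every replicate alone reaching that limit, limit read from the data, passing the limit was not always enough; inconclusive means no clear call, values can overlap the other calls; inactive means mean under the limit and some replicate under it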;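 further: myotubes were challenged with 10 µM simvastatin during compound exposure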
An asterisk follows results filed as active; ? = inconclusive; . = no result given. Shown are actives, neighbours in structure and some others; about 3% of the full set was active somewhere.

SMILES	Wnt bcat act	MITF act	esBAF inh	Statin myotox sup
CCCNC(=O)Nc1ccc2c(c1)OC[C@H](C)N(Cc1ccc(-c3ccccn3)cc1)C[C@H](C)[C@H](OC)CN(C)C2=O	.	.	0.2	20.8
Cc1ccccc1C(=O)Oc1ccc(-c2csnn2)cc1	1.8	65.8	50.6*	0.2
CCc1ccc(NC(=O)c2sc3nc4n(c(=O)c3c2C)CCC4)cc1	10.4	33.2	43.6*	-23.4
COC(=O)N/N=C/c1cccc(OC(=O)c2ccc3c(c2)OCO3)c1	-0.9	.	5.0	-1.5
CCN(C(=O)COC(=O)c1nc2nc(C)cc(C)n2n1)C1CCS(=O)(=O)C1 (centres undefined)	4.1	18.9	-3.8	4.1
CS(=O)(=O)c1cccc(C(=O)Nc2ccc(-c3nc4ccccc4[nH]3)cc2)c1	5.4	42.4	14.9	-70.7
CCOC(=O)c1sc(Nc2ccccc2)nc1C	.	94.2*	77.5*	-9.4
CCNC(=S)Nc1ccc2ncoc2c1	0.8	-3.8	-2.4	0.7
CC(=O)N1[C@H](C)C=C[C@]1(Cc1ccccc1)C(=O)O	1.8	1.6	-0.6	-0.7
O=C(N=C1N=C2C=CC=CN2Cc2ccccc21)c1ccc(S(=O)(=O)N2CCOCC2)cc1	-0.9	84.0*	.	.
COc1ccc(NC(=O)c2cc3ccccc3o2)cc1	3.6	54.6	58.4*	-5.7
Cc1ccc(-c2cc(-c3ccccc3[N+](=O)[O-])[nH]n2)c(O)c1	20.9	61.5	70.3*	11.7
CCCNC(=O)C[C@H]1CC[C@@H]2[C@@H](COc3ccc(NC(=O)c4ccc(OC)cc4)cc3C(=O)N2C)O1	.	.	1.5	2.2
CCc1ccc(OC(=O)Nc2ccccc2)cc1	23.5	92.2*	-4.6	2.0
COc1ccc(Nc2ncnc3c2c(C)c(C)n3CCO)cc1	41.1*	70.3	-10.5	-13.5
COc1cccc(C(=O)Nc2ccc3c(c2)C(=O)N(C)C[C@@H](OC)[C@@H](C)CN(C)[C@H](C)CO3)c1	.	.	-2.1	6.7
O=C(Nc1ccc(-c2nc3cccnc3s2)cc1)c1ccc(Br)o1	38.7*	.	32.4	3.3
CC(C)(C)c1csc(N/N=C/c2cccnc2)n1	12.4	57.8	33.8*	.
C[C@H]1CN([C@@H](C)CO)C(=O)Cc2cc(NC(=O)CCCCCC(=O)Nc3ccccc3N)ccc2O[C@@H]1CN(C)Cc1ccc(Oc2ccccc2)cc1	.	.	12.1	101.9*
CCC(=O)N1CCc2cc(Br)cc(S(=O)(=O)CC(=O)OC)c21	.	-5.1	-2.8	104.6*
Cc1ccc(-c2nc(-c3cccnc3)no2)c(C)c1	.	.	44.5*	0.1
CC(C)C(=O)Nc1cccc(C(=O)Nc2nnc(C(C)C)s2)c1	.	91.3*	8.9	-11.5
COc1ccc(C(=O)Nc2cc(C)c(NC(=O)c3ccccn3)cn2)cc1	19.3	66.7	?	7.9
CCCNC(=O)Nc1ccc2c(c1)C(=O)N(C)[C@H]1CC[C@@H](CC(=O)O)O[C@H]1CO2	.	.	-1.0	2.1
CCCc1cc(C(=O)Nc2cc(C)nn2-c2ccccc2)no1	3.1	.	-7.0	-6.2
SMILES	Wnt bcat act	MITF act	esBAF inh	Statin myotox sup
COc1ccc(Nc2oc(COc3ccc(Cl)cc3)nc2C#N)cc1	-5.9	-26.8	.	.
C[C@H](CO)N1C[C@H](C)[C@H](CN(C)Cc2cncnc2)Oc2ncc(-c3ccc(F)cc3)cc2C1=O	.	.	-1.3	-2.3
CCNC(=O)C[C@H]1CC[C@@H]2[C@H](COC[C@@H](O)CN2Cc2ccncc2)O1	.	.	-4.4	5.3
O=C(O)c1cc(-c2ccc(/C=N/N3C(=O)C4C5C=CC(CC5)C4C3=O)o2)ccc1Cl (centres undefined)	-0.2	1.3	.	.
CC(C)CC#Cc1cnc2c(c1)C(=O)N([C@@H](C)CO)C[C@H](C)[C@@H](CN(C)C(=O)Cc1ccncc1)O2	.	.	-3.1	-2.3
CCC(=O)N1CCc2cc(S(=O)(=O)CCC(=O)NCCc3ccc(OC)c(OC)c3)ccc21	.	-4.6	-10.1	106.6*
COc1ccc(NC(=O)N(C)C[C@@H]2OCCCC[C@H](C)Oc3ccc(NC(=O)CCC(F)(F)F)cc3C(=O)N([C@@H](C)CO)C[C@@H]2C)cc1	.	.	4.0	-15.0
CO[C@@H]1CN(C)C(=O)c2cc(NC(=O)C3CCCC3)ccc2OC[C@H](C)N(C(=O)CC2CC2)C[C@H]1C	.	.	-0.9	18.2
Cc1cc(NC(=S)Nc2ccc(C)c(Cl)c2)n[nH]1	?	90.7*	.	.
CC(C)(C)c1ccc(Cn2nnc3c(=O)[nH]c(C4CCN(C(=O)Cc5cccs5)CC4)nc32)cc1	.	0.9	9.2	112.3*
COc1ccc(-c2coc3cc(OC)cc(O)c3c2=O)cc1	.	95.6*	.	.
C[C@@H]1CN([C@@H](C)CO)C(=O)Cc2cc(NC(=O)Nc3ccc(C(F)(F)F)cc3)ccc2O[C@@H]1CN(C)C(=O)NC1CCCCC1	.	.	-15.4	-191.8
COc1ccc(Nc2ncnc3ccccc23)cc1	18.2	96.8*	29.2	.
CCOC(=O)c1sc2nc3c(cc2c1N)COC(C)(CC)C3 (centres undefined)	57.6*	.	9.5	-8.0
COC(=O)c1ccc(/C=N/Nc2nc(C)c(C)s2)cc1	33.6*	.	.	.
O=C(OCCN1C(=O)c2ccccc2C1=O)c1ccc(S(=O)(=O)N2CCCCCC2)cc1	.	-10.2	6.2	-6.3
CC(C)(C)C(=O)Nc1nc(-c2ccccc2)ns1	.	.	48.6*	.
COc1ccc(CCNC2CC(=O)N(CCc3ccccc3)C2=O)cc1OC (centres undefined)	42.5*	4.2	6.5	7.7
O=C1CCN(Cc2ccccc2)C=C1c1ccc(Cl)cc1	-1.8	5.7	19.5	5.2
CCOc1ccc(NC(=O)CCCCn2c(=O)[nH]c3ccsc3c2=O)cc1	36.8*	8.6	4.5	-6.0
O=C(COc1ccccc1Cl)Nc1ccc(Cl)cn1	51.7*	.	30.2	4.0
O=C(C[C@H]1CC[C@@H]2[C@H](COC[C@H](O)CN2C(=O)c2cccnc2)O1)Nc1ccc(-c2ccccc2)cc1	.	.	5.5	-3.0
Clc1ccc(-c2ccc(CN3CCCCC3)o2)cc1	2.3	.	11.1	0.7
COc1ccc2sc(-c3ccccc3OC)c(-c3ccc(O)cc3)c2c1	-2.2	1.0	-8.5	131.5*
CNc1ccc(/C=C2\COc3ccccc3C2=O)cc1[N+](=O)[O-]	.	30.6	49.3*	2.8
SMILES	Wnt bcat act	MITF act	esBAF inh	Statin myotox sup
CCCCNC(=O)C1(C)CCCCCN1Cc1cc2ccccc2o1 (centres undefined)	-2.2	.	-0.5	77.1*
Cc1ccc2oc(-c3cccc(NC(=O)c4ccc(Br)o4)c3)nc2c1	.	17.2	65.0*	-2.7
O=C1CCN(Cc2ccccc2)C=C1c1ccc2ccccc2c1	43.7*	50.7	63.3*	3.9
O=C(C[C@H]1CC[C@H](NC(=O)C2CCOCC2)[C@H](CO)O1)Nc1nccs1	.	.	-0.2	-7.1
COc1cccc(/C=N/NC(=O)c2cnn(-c3ccccc3)c2N)c1	7.9	50.1	59.6*	-45.1
Cc1cc(NC(=S)NC(=O)CC(C)C)ccc1Br	8.6	57.3	57.9*	-90.7
C[C@@H]1CN([C@H](C)CO)C(=O)c2cc(-c3ccc(C#N)cc3)cnc2O[C@H]1CN(C)C(=O)Nc1ccc(F)cc1	.	.	2.8	-21.2
O=C(Nc1ccccn1)c1ccc(Cl)c(S(=O)(=O)N2CCOCC2)c1	-2.5	-3.1	.	.
O=C(c1cc2ccccc2o1)c1cccs1	57.9*	.	?	22.6
COc1ccc(-c2coc3cc(O)cc(O)c3c2=O)cc1	55.3*	96.5*	46.3*	4.2
CC(C)NC(=O)N[C@H]1CC[C@H](CC(=O)NCCN2CCCC2)O[C@H]1CO	.	.	1.3	3.1
C[C@@H]1CN([C@H](C)CO)C(=O)c2cc(C#Cc3ccc(F)cc3)cnc2O[C@H]1CN(C)S(C)(=O)=O	.	.	0.2	6.7
